The list is not random: actives were taken first. Their share in the collection is about 2.8%.
DRV1 agonist: qHTS for Agonists of Human Resolvin D1 Receptor DRV1 | CHO-K1 GPR32 beta-arrestin PathHunter luminescence, 90 min; zero percent set by DMSO-only wells | activation, % at 76.9 µM | Probable G-protein coupled receptor 32 (Homo sapiens), O75388 | AID 1346428, 2018 | hit rate 2.5% among 48,000;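 active = activation of at least 60% and not above a set upper limit, about 1 call in 100 departs from these limits; inconclusive = activation of 40% to 60%, or above that upper limit; inactive = activation under 40%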; also: 0% is about no effect
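Beta-arrestin recruitment read-out: luminescence from complemented beta-Gal in CHO-K1 GPR32 PathHunter cells, measured 1 h after detection reagent at ambient temperature following 90 min compound exposure at 37 °C; DMSO served as basal (EC0) control.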
FH mod: Identification of activators of human fumarate hydratase by quantitative high-throughput screening | Fumarate hydratase, mitochondrial (Homo sapiens), P07954 | FH coupled MDH/diaphorase resazurin fluorescence, 15 min | Potency, µM (top dose mostly 79.9 µM), inactives show at the top dose activity change, negative = inhibition, actives largely listed as inhibitors | hit rate 0.22% among 54,000 | AID 1347055, 2019; also: potency is read from the fitted curve at half-maximal effect; % is scaled to controls: 0 for no effect and ±100 for the full control effect; the screen sought activators but most active calls are inhibition curves; nearly all actives have a fitted effect of over 45% in size
GALC G270D up: A Novel Cell-Based Assay to Identify Small Molecules for B -Galactocerebrosidase; AID 1159614, 2016; hit rate 0.1% among 45,000; Potency, µM (titrated, usually from 57.5 µM), actives largely listed as activators; 145M-Twi-hGALC-G270D cells (Twitcher mouse brain line with human GALC G270D), HMU-beta-Gal fluorescence, 48 h; also: potency is read from the fitted curve at half-maximal effect; 0% is about no effect; nearly all actives have a fitted effect of over 65% in size
Target sequence (P54803 whole entry G286D): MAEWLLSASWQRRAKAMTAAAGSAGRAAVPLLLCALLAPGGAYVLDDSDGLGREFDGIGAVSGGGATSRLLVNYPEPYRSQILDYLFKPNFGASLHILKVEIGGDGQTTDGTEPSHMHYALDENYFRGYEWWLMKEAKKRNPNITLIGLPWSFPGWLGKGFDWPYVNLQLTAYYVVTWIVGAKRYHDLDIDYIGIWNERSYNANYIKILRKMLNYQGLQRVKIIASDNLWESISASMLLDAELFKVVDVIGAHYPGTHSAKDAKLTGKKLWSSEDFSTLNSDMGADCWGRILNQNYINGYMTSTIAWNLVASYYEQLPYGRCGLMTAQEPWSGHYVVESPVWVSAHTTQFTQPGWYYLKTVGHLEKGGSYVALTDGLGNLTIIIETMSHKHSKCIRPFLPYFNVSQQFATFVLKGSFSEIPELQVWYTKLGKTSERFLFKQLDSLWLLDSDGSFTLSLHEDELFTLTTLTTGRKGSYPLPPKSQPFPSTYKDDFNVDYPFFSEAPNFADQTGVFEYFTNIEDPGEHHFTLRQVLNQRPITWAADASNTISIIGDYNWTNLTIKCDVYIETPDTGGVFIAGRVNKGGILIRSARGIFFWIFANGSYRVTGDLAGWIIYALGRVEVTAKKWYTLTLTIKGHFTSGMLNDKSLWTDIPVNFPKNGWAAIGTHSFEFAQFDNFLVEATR
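Live 145M-Twi cells (Twitcher mouse brain-derived, GALC-null) stably expressing human GALC-G270D, with a wild-type GALC line, were compound-treated. Residual GALC activity was then read as fluorescence from 0.1 mM final HMU-β-gal at pH 5.2; higher signal means activation.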
GALK inhibitor: qHTS Assay for Inhibitors of Human Galactokinase (GALK): NCGC Sytravon Library Screen; P51570; recombinant GALK, Kinase-Glo ATP luminescence, 1 h; Potency, µM (doses to about 57.5 µM), inactives show top-dose activity, negative = inhibition, usual class: inhibitors; 44,000 tested, under 10 active; AID 1347072, 2019;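 also: plate controls were full GALK reaction for no effect and reaction lacking GALK for full effect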
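Reactions with and without enzyme served as controls. GALK at 5 nM phosphorylates 100 uM galactose using 35 uM ATP (HEPES pH 8.0, Mg2+) for 1 h at RT, with luminescence read 10 min after adding Kinase-Glo Plus.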
PTAP-TSG101 blk: qHTS Validation Assay for Inhibitors of HIV-1 Budding by Blocking the Interaction of PTAP/TSG101: Sytravon Library Screen; Potency, µM (top dose mostly 115 µM), actives largely listed as inhibitors; Tumor susceptibility gene 101 protein (Homo sapiens), Q99816; 44,000 tested, under 10 active; Fluorescence polarization, FITC-PTAP peptide/Tsg101, 20 min; also: potency is read from the fitted curve at half-maximal effect; 0% is about no effect
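Read-out is FITC fluorescence polarization. Compounds were added to Tsg101 binding domain (10 uM final), then FITC-PTAP peptide (50 nM final), 20 min at r.t. Total S+P intensity flags fluorescent compounds.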
B2AR arrestin ag: qHTS assay of beta-arrestin-biased ligands of beta2-adrenergic receptor: NCGC Sytravon Library Screen. HTLA Tango cells, beta-arrestin recruitment, luciferase luminescence, 18 h. Beta-2 adrenergic receptor (Homo sapiens), P07550. Potency, µM (titrated, usually from 46.1 µM), hits mostly activators. 44,000 tested, under 10 active;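 also: potency is read from the fitted curve at half-maximal effect; 0% = DMSO and full agonism = EC100 isoproterenol or metaproterenol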
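Ligand-induced beta-arrestin recruitment to recombinant beta2-AR is measured via a tTA-driven luciferase reporter in Tango cells after 18 hr compound exposure at 37 degrees C. Concentrations span up to 46 microM.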
* hit, by the source's call; [ ] = remark or other dose. Unless noted, calls follow the shape of the dose curve; as a rule, active = well fitted curve in the direction sought with a large enough effect; inconclusive = small, poorly fitted or top-dose-only effect, or another doubt; inactive = no such curve, though single readings can be large; an effect the other way counts as inactive or inconclusive.

Results for O=C(CN1C(=O)COc2ccc(Cl)cc21)Nc1cccc(F)c1 ?
DRV1 agonist: -13; FH mod: -1%; GALC G270D up: inactive; GALK inhibitor: -4%; PTAP-TSG101 blk: inactive; B2AR arrestin ag: inactive

How did O=C(c1ccc(F)cc1)C1CCN(CCn2c(=S)[nH]c3ccccc3c2=O)CC1 do in these assays?
DRV1 agonist: 68*; FH mod: 6%[53.3 µM]; GALC G270D up: inactive

What do the screens show for `COc1ccc(CCNc2ncnc3c2cnn3-c2ccc(F)cc2)cc1`?
DRV1 agonist: 66*; FH mod: 9%; GALC G270D up: inactive; GALK inhibitor: 0%; PTAP-TSG101 blk: inactive; B2AR arrestin ag: inactive

What do the screens show for `CCN(CC)CCCNC(=O)c1ccc(-c2nc(CN3CCc4ccccc43)c(C)o2)cc1`?
DRV1 agonist: 95*; FH mod: -3%; GALC G270D up: inactive; GALK inhibitor: 4%; PTAP-TSG101 blk: inactive; B2AR arrestin ag: inactive

What do the screens show for `CCCOC(=O)c1cccc(Nc2nc(CCC)cc(=O)[nH]2)c1`?
DRV1 agonist: 87*; GALK inhibitor: 1%; PTAP-TSG101 blk: inactive; B2AR arrestin ag: inactive

Results for COC(=O)c1c(SC)nc2ccccc2c1OCc1ccc(C)cc1C ?
DRV1 agonist: -13; FH mod: 35µM*; GALC G270D up: inactive; GALK inhibitor: 1%; PTAP-TSG101 blk: inactive; B2AR arrestin ag: inactive

What do the screens show for `CCc1ccccc1S(=O)(=O)Cc1ccc(C(=O)NCCc2ccc(Cl)cc2)o1`?
DRV1 agonist: 66*; FH mod: inconclusive; GALC G270D up: inactive; GALK inhibitor: 0%; PTAP-TSG101 blk: inactive; B2AR arrestin ag: inactive

Results for COC(=O)N[C@H](C(=O)N1[C@@H]2CC[C@@H](C2)[C@H]1c1nc2ccc(-c3ccc4c(c3)C(F)(F)c3cc(-c5cnc([C@@H]6CCC7(CC7)N6C(=O)[C@@H](NC(=O)OC)C(C)C)[nH]5)ccc3-4)cc2[nH]1)C(C)C ?
FH mod: -14%[53.3 µM]

How did O=C(O)c1cccc(C(=O)CCC2OC(n3cnc4c(=O)[nH]cnc43)C(O)C2O)c1 (centres undefined) do in these assays?
FH mod: -9%[53.3 µM]

How did O=C(Nc1nc2ccc(F)cc2s1)c1nc(S(=O)(=O)Cc2ccccc2F)ncc1Cl do in these assays?
DRV1 agonist: 105*; FH mod: -3%; GALC G270D up: inactive; GALK inhibitor: 3%; PTAP-TSG101 blk: inactive; B2AR arrestin ag: inactive

How did CC(C)CN(CC(C)C)CC(O)Cn1cc(/C=C/C(=O)c2ccccc2)c2ccccc21 (centres undefined) do in these assays?
DRV1 agonist: 9; FH mod: -19%; GALC G270D up: inactive; GALK inhibitor: -2%; PTAP-TSG101 blk: inactive; B2AR arrestin ag: inactive

Results for O=C(O)c1cc(O)c2cccc(O)c2c1O[C@@H]1O[C@H](CO)[C@@H](O)[C@H](O)[C@H]1O ?
FH mod: -24%[53.3 µM]

Results for Cc1ccc(-n2ncc3c(N4CCN(Cc5ccccc5)CC4)ncnc32)cc1C ?
DRV1 agonist: 75*; FH mod: -15%; GALC G270D up: inactive; GALK inhibitor: -2%; PTAP-TSG101 blk: inactive; B2AR arrestin ag: inactive

Results for COc1c2c(c(CO)c3c1C(=O)OC3)OC1(C)CCC3(O)C(C)(C)OC(=O)CCC3(C)C1C2 (centres undefined) ?
FH mod: 10%[53.3 µM]

Results for CCc1c(C)nc2nc(-c3ccccc3)nn2c1NCc1ccc(C)cc1 ?
DRV1 agonist: 72*; FH mod: inconclusive; GALC G270D up: inactive; GALK inhibitor: 0%; PTAP-TSG101 blk: inactive; B2AR arrestin ag: inactive

How did COc1ccc(-n2ccnc(NCc3ccc(C)cc3)c2=O)cc1OC do in these assays?
DRV1 agonist: 65*; FH mod: -29%; GALC G270D up: inactive; GALK inhibitor: 1%; PTAP-TSG101 blk: inactive; B2AR arrestin ag: inactive

How did CC(=O)OC1CC(C(C)(C)O)OC2CCC3(C)OC4=C(C(=O)C=C5C(C)C(OC(C)=O)C6(C)C(C)OC546)C(O)C3C12C (centres undefined) do in these assays?
FH mod: 5%[20.6 µM]

What do the screens show for `Cc1cc(CO)c(O)c(C(=O)CC2CC(=O)NC(=O)C2)c1`?
FH mod: -1%

What do the screens show for `CCOc1ccc(NC(=O)c2nc(S(=O)(=O)Cc3ccccc3F)ncc2Cl)cc1`?
DRV1 agonist: -25; FH mod: -5%; GALC G270D up: inactive; GALK inhibitor: 8%; PTAP-TSG101 blk: inactive; B2AR arrestin ag: inactive

What do the screens show for `CCOC(=O)c1ccc(NC(=O)Cn2nc(SC)c(S(=O)(=O)c3ccc(Cl)cc3)c2N)cc1`?
DRV1 agonist: 69*; FH mod: inconclusive; GALC G270D up: inactive; GALK inhibitor: 6%; PTAP-TSG101 blk: inactive; B2AR arrestin ag: inactive

What do the screens show for `NC1(C(=O)NC(CCO)c2ccc(Cl)cc2)CCN(c2ncnc3[nH]ccc23)CC1` (centres undefined)?
FH mod: -1%

Results for COc1ccc(-c2nc(CNC(=O)Nc3ccccc3)c(C)o2)c(OC)c1 ?
DRV1 agonist: 65*; FH mod: 4%; GALC G270D up: inactive; GALK inhibitor: 2%; PTAP-TSG101 blk: inactive; B2AR arrestin ag: inactive

Results for O=C(O)c1c[nH]c2c(ccc3ccccc32)c1=O ?
FH mod: -6%

Results for CC1(CO)CC(O)C2(C)CCC3(C)C(=CCC4C5(C=O)CCC(OC6OC(C(=O)O)C(O)C(O)C6OC6OC(C(=O)O)C(O)C(O)C6O)C(C)(C)C5CCC43C)C2C1 (centres undefined) ?
FH mod: 1%[20.6 µM]

How did CCOC(=O)c1c(NC(=O)c2ccc(S(=O)(=O)N3CCC(C)CC3)cc2)sc2c1CCN(CC)C2 do in these assays?
DRV1 agonist: -5; FH mod: -16%; GALC G270D up: inactive; GALK inhibitor: 2%; PTAP-TSG101 blk: inactive; B2AR arrestin ag: inactive

Assay outcomes deposited in PubChem BioAssay by National Center for Advancing Translational Sciences (NCATS).
